Test results as given in PubChem BioAssay AID1259313 (Sanford-Burnham Center for Chemical Genomics, 2017).
The whole screen tested about 340,000 compounds, of which about 8,500 (2.5%) were called active. The entries come from a sample that favours actives as a whole. A number with no mark means an inactive call.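 Rule for the calls: active = melting temperature shift of at least 10% of the positive control shift, at one fixed dose; inactive = the rest.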

What follows are molecules tested on Glutamate receptor ionotropic, NMDA 3A (GRIN3A) ligand-binding domain (assay: NR3A LBD thermal stabilization by compounds – biophysical, differential scanning fluorimetry, uHTS, primary screen (AID 1259313)). Settings: at 25 µM, hits give high values, 0% = protein alone, 100% = glycine-bound protein.

Row | Compound | Tm shift relative to glycine control
1 | O=C(NCCC1CCCCN1S(=O)(=O)c1cccs1)C(=O)Nc1ccc(F)cc1F (stereo unspecified) | 1.11%
2 | COc1ccc(/C=N/NC(=O)c2ccncc2)cc1CN1CCCc2ccccc21 | -8.86%
3 | Cn1c(SCc2ccc(F)cc2)nnc1-c1ccncc1 | 1.71%
4 | FC(F)(F)c1ccc(-c2cccc3c2C2CC3CCN2Cc2ccccc2)cc1 (stereo unspecified) | 0.87%
5 | COc1ccc(-c2nc(N)ncc2-c2ccc(Cl)cc2)c(O)c1 | -3.97%
6 | COc1ccc(S(=O)(=O)Nc2ccc(O)c(Sc3nc4ccccc4s3)c2)cc1 | 11.6% (active)
7 | O=[N+]([O-])c1cc(C(F)(F)F)ccc1NCCc1ccncc1 | 0.61%
8 | O=C1NC(Nc2nc3ccccc3s2)(C(F)(F)F)C(=O)N1C1CCCCC1 (stereo unspecified) | 13.7% (active)
9 | CCc1ccc(-c2nn(-c3ccccc3)cc2CSC(=N)N)cc1 | -0.35%
10 | Cc1cccc(NC(=S)Nc2ccc(Cl)c(Cl)c2)c1 | 14.9% (active)
11 | CC1=C(C)CC(C(=O)NC(C)CCc2ccccc2)C(C(=O)O)C1 (stereo unspecified) | -2.66%
12 | Cc1c(CC(=O)NCC(=O)NCC(=O)O)c(=O)oc2cc3oc4c(c3cc12)CCCC4 | 31.7% (active)
13 | CN(C)/C=C(/C(=O)c1ccc(Cl)c(Cl)c1)c1nnnn1-c1ccccc1 | -0.1%
14 | O=C1c2ccccc2C(=O)N1CC1c2ccccc2CCN1S(=O)(=O)c1ccccc1 (stereo unspecified) | -1.14%
15 | O=C(Nc1ccccc1C(=O)N1CCOCC1)C1CCC(=O)N1C1CCCC1 (stereo unspecified) | -0.29%
16 | CCOCCCNC(=O)C(=O)NCCCOCC | -0.68%
17 | COc1cccc(CNC(=O)CCC2CCCN(Cc3ccc(OC(F)F)cc3)C2)c1 (stereo unspecified) | 1.06%
18 | COc1ccc(NS(=O)(=O)c2cc(C(=O)Nc3ccccc3C(=O)O)ccc2C)cc1 | 1.75%
19 | FC(F)(F)c1cccc(NC(=S)Nc2cccc(Cl)c2)c1 | 15.7% (active)
20 | N#CCC(=O)N/N=C/c1ccc(SCC(=O)Nc2ccccc2)o1 | 12.7% (active)
21 | COc1ccc(C2C(C#N)=C(N)Oc3cc(N)ccc32)cc1OC (stereo unspecified) | -4.08%
22 | Cn1cccc1/C=C1\SC(=S)N(NC(=O)c2ccc(Cl)cc2)C1=O | 8.58%
23 | COc1ccc(N2C(=O)C(CC(=O)Nc3ccccc3)N(Cc3ccc(OC)c(OC)c3)C2=O)cc1 (stereo unspecified) | -3.64%

Row | Compound | Tm shift relative to glycine control
24 | N/C(=N\c1nc2ccccc2o1)NC(=O)C(Cc1ccccc1)N1C(=O)c2ccccc2C1=O (stereo unspecified) | -1.81%
25 | CCS(=O)(=O)Nc1cccc(-c2cc(-c3ccccc3)c3cc(C)ccc3n2)c1 | 10.6% (active)
26 | Cc1noc(C)c1S(=O)(=O)NCCc1ccc(S(N)(=O)=O)cc1 | 5.94%
27 | CCOC(=O)c1cc2c(=O)[nH]c(C(Cl)(Cl)Cl)nc2o1 | 5.2%
28 | C=CCN(c1ccc(Cl)cc1)S(=O)(=O)c1cccc(C(=O)OCC(=O)N(C)C)c1 | -2.3%
29 | CCOC(=O)c1ccc(NC(=O)CS(=O)(=O)c2cn(CC)c3ccccc23)cc1 | -11.8%
30 | Cc1cc(F)ccc1NC(=S)NCCc1ccccc1 | -1.3%
31 | COc1ccccc1-n1cnc2cc(NS(=O)(=O)c3ccccc3)ccc21 | 0.96%
32 | O=C(N/N=C/c1c[nH]c2ccccc12)c1ccccc1O | 37% (active)
33 | COc1ccc(/C=C/C(=O)OCC(=O)NCc2cccs2)cc1OC | 0.79%
34 | CN(C)Cc1c(O)ccc2occ(C(O)c3ccccc3)c12 (stereo unspecified) | -0.8%
35 | CCc1ccc(NC(=O)Cn2nnc(C(=O)NCc3ccc(OC)cc3)c2N)cc1 | 24.6% (active)
36 | CN1CCN(c2nc(Nc3ccc(O)cc3)nc3ccccc23)CC1 | -0.23%
37 | CCN1C(=O)[C@@H]2[C@@H](c3ccc(-c4cccc(Cl)c4)cc3)N3CCC[C@@]3(C(=O)OC)[C@@H]2C1=O | -0.81%
38 | Cc1ccc(S(=O)(=O)N(C)c2ccc(OCC(=O)OCC(=O)N(CC#N)c3ccccc3)cc2)cc1 | 2.35%
39 | O=C(CCNC(=O)c1ccc(Br)cc1)Nc1cccc(S(=O)(=O)N2CCCCC2)c1 | -8.95%
40 | O=C(NCC1(N2CCCCC2)CCCCC1)c1cccc(S(=O)(=O)Nc2ccccc2Cl)c1 | -0.85%
41 | O=C(O)C#Cc1cccc2ccccc12 | -2.09%
42 | Cc1nc([N+](=O)[O-])c(NCCCO)n1Cc1ccccc1 | -1.5%
43 | O=C(COC(=O)c1cc(=O)[nH]c2ccccc12)NCc1cccc(Cl)c1 | -0.85%
44 | Cc1cc(NS(=O)(=O)c2ccc(NC(=O)c3cccnc3)cc2)nc(C)n1 | -0.7%
45 | COc1cc(/C=C/C(=O)OCC(=O)Nc2cccc(Oc3ccccc3)c2)ccc1O | 16.3% (active)
46 | CCN(CC)C(=O)CSC(Nc1cccc(F)c1)=C(C#N)C#N | 11.7% (active)
